The sample as a whole holds a higher share of hits than the screen did.
Pf Dd2 growth – blocks in vitro growth of P. falciparum Dd2; Potency, µM (highest dose often 28.9 µM), most hits filed as inhibitors; 120,000 tested, 4.3% active; P. falciparum Dd2 growth, SYBR Green, 72 h; AID 1347417; active = well fitted inhibition curve with a large enough effect; also: nearly all actives have a fitted effect of over 65% in size
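Infected erythrocytes (Dd2, 0.3% parasitemia, 2.5% hematocrit final) are added to compound in RPMI-1640/Albumax II medium, grown 72 h at 37C in low oxygen, then lysed with saponin/Triton-X containing SYBR Green and read by fluorescence.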
Numbers stand for hits; n = inactive.

SMILES	Pf Dd2 growth
COc1ccc(NC(=O)c2c(NCc3cccs3)sc3c2CCC(C)C3)c(OC)c1 (stereo not drawn)	10µM
O=S(=O)(c1ccc(C(F)(F)F)cc1)N1CC(c2nc(-c3ccncc3)no2)C1	n
Cn1cc(C#N)cc1C(=O)N1CCC2(CCC(=O)N(CCc3cnc[nH]3)C2)CC1	n
Cc1ccc(NC(=O)Nc2nnc(N(CC(C)C)CC(C)C)s2)cc1Cl	n
CC(=O)c1cccc(NC(=O)Cn2cccc2-c2nc(-c3ccc4c(c3)OCO4)no2)c1	n
COc1ccc(-c2nc(C)nc3c2CCN(CCC(C)C)CC3)cc1	n
CO[C@H]1[C@H](NC(=O)c2cc3ccccc3[nH]2)c2ccccc2C12CCNCC2	n
Cc1ccc(NC(=O)N2C[C@@H](F)C[C@H]2C(=O)N2CCc3ccccc3C2)cc1F	n
CCOC(=O)c1c(NC(=O)c2cc3ccccc3c(=O)o2)sc2c1CCC(C)C2 (stereo not drawn)	n
O=C(CC1CCCCC1)Nc1cccc(-c2nnc3n2CCCC3)c1	n
CN(C)c1cccc(C(=O)N2CCC(n3cc(-c4nc(-c5ccccc5)no4)nn3)C2)c1 (stereo not drawn)	n
CCNC(=O)c1n[nH]c2c1CN(C(=O)c1cccc(Br)c1)CC2	n
CC(C)Oc1cccc2c1c(NC(=O)c1ccn(C)n1)nn2Cc1ccccc1	8.9µM
CCOC(=O)c1sc(N2C(=O)c3oc4ccc(F)cc4c(=O)c3C2c2cccc(OC)c2)nc1C (stereo not drawn)	n
COc1ccc(C(=O)NC(c2ccc(Cl)cc2)c2cc(Cl)c3cccnc3c2O)cc1 (stereo not drawn)	2.8µM
COc1ccc(F)cc1S(=O)(=O)N1C[C@@H](C(N)=O)[C@H](C2CCN(C)CC2)C1	n
CN1CCN(Cc2nc(C3(O)CCN(C(=O)Nc4ccc(F)cc4)CC3)cs2)CC1	n
Cc1ccc(Nc2c3c(nc4nncn24)CCC3)cc1C	10µM
CCn1c(=O)n(-c2ccc3c(c2)OCO3)c2nc(-c3cccc(OC)c3OC)nc(C(N)=O)c21	n
COc1ccccc1Cc1nc2ccccc2[nH]c1=O	n
CC1=C[C@@H](CN(C)CCN(C)C)[C@H](C(C)C)C[C@H]1Cc1nnc(-c2ccccc2)o1	3.5µM
CCOC(=O)C1=CN(CC(=O)Nc2cccc(Cl)c2C)S(=O)(=O)N=C1C	n
CN(C)c1cccc(C(=O)Nc2cccc(-c3nnc4n3CCCC4)c2)c1	4.5µM
CCN1CCN(C(=O)c2ccc3c(c2)N(Cc2ccccc2F)C(=O)c2ccccc2S3=O)CC1 (stereo not drawn)	0.282µM
CN(C)CCC(=O)N1Cc2ccccc2CC2(CCCCN2C)C1 (stereo not drawn)	n
SMILES	Pf Dd2 growth
OCC1(O)CCCN(Cc2cnc(NCc3ccccc3)nc2)C1 (stereo not drawn)	n
COc1cccc(C2Cn3nnc(-c4nc(-c5ccc(OC(C)C)cc5)no4)c3CO2)c1 (stereo not drawn)	n
O=C(N[C@H]1CCN2C(=O)N(c3ccccc3)C(=O)[C@@H]2C1)C1CCCC1	n
COc1ccc(C(=O)N2CCC(c3nc4ccccc4s3)CC2)cc1Cl	n
Cc1cc(C)c(NC(=O)Cn2nc3n(c2=O)CCCCC3)c(C)c1	n
COCCNC(=O)CCCN1C(=O)COc2ccc(C(=O)COc3ccc(Cl)c(C)c3)cc21	n
CCOc1ccccc1NS(=O)(=O)c1c(-c2ccc(C)cc2)csc1C(=O)OC	10µM
O=C(NCCN1CCCCC1)c1ccc(Cn2c(SCc3cccc(F)c3)nc3cccnc32)cc1	7.9µM
CC1(c2ccccc2)N(Cc2ncccn2)C(=O)OC12CCN(Cc1cccc(OC(F)(F)F)c1)CC2 (stereo not drawn)	n
COc1ccc2nc([C@H]3CCN(Cc4ccncc4)C3)[nH]c2c1	n
COc1cccc(NS(=O)(=O)c2ccc3c(c2)[C@H]2C=CC[C@H]2[C@@H](c2ccccc2Cl)N3)c1	10µM
CC(C)c1nc2c(c(-c3ccc(O)cc3)n1)CN(CC1CC1)CC2	n
CN(C)S(=O)(=O)N1C[C@H]2OC(=O)N(CCc3cccc(Cl)c3)[C@H]2C1	n
Cc1ccc(CN2CC(Oc3ccccc3C(=O)NC3CC3)C2)o1	n
COc1cccc(CN2C[C@]34C=C[C@H](O3)C(C(=O)N3CCCCC3)C4C2=O)c1 (stereo partly drawn)	n
CC1CCC2(CC1)NC(=O)N(CC(=O)Nc1ccc3c(c1)OCO3)C2=O (stereo not drawn)	n
COc1cc(=O)n2c(c1C(=O)N1CCN(c3ccc(C)cc3)CC1)CCCC2	n
CC[C@H]1CN(C(=O)Nc2cccc(C(F)(F)F)c2)CC[C@H]1CC(=O)N(C)CC#N	n
COCCOC1CN(C2CCN(C(=O)NC(C)C)CC2)C12CCCCC2 (stereo not drawn)	n
C=CCCC(CN1CCSCC1)Oc1nccc(C)n1 (stereo not drawn)	n
COc1ccc(-c2coc3c2c(C)cc2oc(=O)c(C)c(C)c23)cc1	n

Screening data (PubChem BioAssay)
